High-throughput results from PubChem BioAssay.
GCN5L2 inh: inhibitors of human GCN5L2 histone acetyltransferase | Q92830 | GCN5L2 HAT assay, ThioGlo1 CoA-SH fluorescence | Potency, µM (series often up to 58.9 µM), without a hit: top-dose activity change, negative = inhibition, actives largely listed as inhibitors | 390,000 tested, 0.21% active; also: potency is read from the fitted curve at half-maximal effect; % is scaled to controls: 0 for no effect and ±100 for the full control effect
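qHTS, 1536-well. 20nM enzyme, pH 7.5 HEPES/EDTA/Tween-20 buffer; 15 min compound preinc., RT. Start: 75uM H3(1-25), 70uM AcCoA, 50uM ThioGlo1. Read Ex340/Em540 at t=0 (autofluorescence flag) and t=20 min.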
Rango complex inh: inhibitors of Rango-importin beta complex formation; Potency, µM (highest dose often 92.2 µM), inactives show at the highest dose inhibition of complex formation; Rango CFP/YFP FRET sensor + importin beta, 45 min; 340,000 tested, 0.031% active; calls by dose curve;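 also: potency is read from the fitted curve at half-maximal effect; 0% = DMSO wells and 100% = buffer wells lacking importin beta; nearly all actives have a fitted effect of over 15% in size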
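Inhibition scored from the CFP 486 nm/YFP 530 nm FRET ratio 45 min after adding 0.125 microM importin beta to 50 nM Rango biosensor preincubated 5 min with compound (room temperature, PBS with DTT, Tween-20, BSA). No-importin wells as positive control.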
VDR inhibitor: inhibitors of human vitamin D receptor; VDR-SRC2-3 peptide fluorescence polarization, 2 h; Potency, µM, for inactives: max response, negative = inhibition, most hits filed as inhibitors; AID 504847; 400,000 tested, 0.93% active; P11473; also: potency is read from the fitted curve at half-maximal effect; % is scaled to controls: 0 for no effect and ±100 for the full control effect
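The screen uses fluorescence polarization to detect compounds that interfere with recruitment of the SRC2-3 coactivator peptide to VDR; plates are read after 2 h at room temperature.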
Rango release inh: prevents RanGTP from dissociating the Rango-importin beta complex; Biochemical FRET Rango-importin beta, RanGTP-induced dissociation; O95149+P62826; 340,000 tested, 0.071% active; AID 540253; Potency, µM (highest dose often 46.1 µM), for inactives: at the top dose activity change, negative = inhibition; calls by dose curve; also: potency is read from the fitted curve at half-maximal effect; % of control where 0% means no effect; nearly all actives have a fitted effect of over 45% in size
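Compounds preincubate 5 min with complex of recombinant Rango and importin beta in PBS with 1 mM DTT. Ran (0.6 uM) loaded with 2 mM GTP plus 0.2 uM RCC1 starts dissociation; FRET is recorded 45 min later.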
PI5P4Ka inh: inhibitors of human PI5P4K alpha; 330,000 tested, 1.2% active; PI5P4Kalpha enzyme, ADP-Glo luminescence, 60 min; hits give low values; max response, %; active = max response of -50% or lower; inconclusive = between -30% and -50%; inactive = -30% or higher; also: value at the top dose of about 77 µM; % is scaled to controls: 0 for no effect and ±100 for the full control effect
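Human PI5P4Kalpha with substrate in 0.038 M HEPES pH 7.4, 0.28 mM EGTA, 0.1% CHAPS, 5% DMSO; reaction started with 5 microM ATP (final), 60 min at room temperature. ADP formed read by ADP-Glo luminescence.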
PLK1 PBD inh: inhibitors of human PLK1 polo-box domain binding; P53350; Plk1 PBD binding of FITC phosphopeptide, fluorescence polarization; Potency, µM, for inactives: max response, negative = inhibition, usual class: inhibitors; 360,000 tested, 2.8% active; AID 720504; also: potency is read from the fitted curve at half-maximal effect; series mostly up to about 57 µM; % is scaled to controls: 0 for no effect and ±100 for the full control effect; nearly all actives have a fitted effect of over 65% in size
* hit, by the source's call; ? = inconclusive; · = no result given. Hits are enriched below; roughly 3.6% of the tested compounds scored in any of these assays. Unless noted, calls follow the shape of the dose curve; as a rule, active = well fitted curve in the direction sought with a large enough effect; inconclusive = small, poorly fitted or top-dose-only effect, or another doubt; inactive = no such curve, though single readings can be large; an effect the other way counts as inactive or inconclusive.

SMILES	GCN5L2 inh	Rango complex inh	VDR inhibitor	Rango release inh	PI5P4Ka inh	PLK1 PBD inh
Cc1cc(/C=C2\C(=N)N3N=C(S(C)(=O)=O)SC3=NC2=O)c(C)n1Cc1ccccc1	-5%	?	-3%	?	-22	27µM*
CCOC(=O)Cn1c(=O)n(C2CCCCC2)c2nc(-c3ccc(CC)cc3)nc(C(N)=O)c21	0%	·	-2%	·	·	·
CCCCc1cc(=O)oc2cc(C)cc(OCC(=O)N[C@@H](CSCc3ccccc3)C(=O)O)c12	1.8µM*	0%	-22%	6%	1	-22%
O=C(O)c1cccc2cccc(-c3c4ccc(=O)c(O)c-4oc4c(O)c(O)ccc34)c12	·	?	?	-27%	-95*	4.7µM*
CCNc1nc(NCC)n2c(SCC(=O)Nc3ccc(Br)cc3F)nnc2n1	-14%	1%	71µM*	3%	-21	13µM*
CC(C)c1ccc(NC(=O)c2cc3c(=O)oc4ccccc4c3s2)cc1	-1%	·	-4%	·	·	·
O=C(O)c1cc(Cl)ccc1-c1ccc(/C=C/c2cc(C(F)(F)F)[nH]c(=O)n2)o1	0%	?	-15%	?	-53*	40%
CCOC(=O)c1cccc(NC(=O)CCCn2c(C)c3cnn(-c4ccccc4)c(=O)c3c2C)c1	-9%	·	6%	·	·	·
CCN(CC)N=Nc1[nH]nc2nc(C)cc(C)c12	-5%	5%	-16%	16%	-30	8.4µM*
Cc1nc(NC(C)c2ccccc2)sc1C(=O)Nc1ccccc1 (stereo unspecified)	-6%	0%	-16%	-5%	-4	24µM*
c1ccc(-c2cc3ccccc3[nH]2)cc1	-11%	3%	-19%	5%	11	-6%
Nc1cccc(-c2cn3cccnc3n2)c1	-4%	-3%	-21%	-8%	2	30µM*
O=C(O)C1CCN(C(=O)CSc2nc3ccccc3s2)CC1	3%	7%	?	14%	-18	24µM*
CCC(C)NC(=O)c1cc(C)no1 (stereo unspecified)	-1%	6%	11%	-2%	2	30µM*
COc1ccc(N2C(S)=C(C#N)C(=O)NC23CCCCC3)cc1	-5%	-1%	50µM*	2%	7	-22%
Fc1ccccc1N1CCN(c2nnnn2-c2ccccc2)CC1	0%	-3%	14%	15%	-2	-4%
Cc1cc(NC(=O)CCCOc2ccc(Cl)cc2Cl)no1	-5%	0%	0%	-16%	·	-2%
Cc1cc(S(=O)(=O)C(CNC(=O)c2ccc(OC(C)C)cc2)c2cccs2)ccc1F (stereo unspecified)	-4%	·	8%	·	·	·
O=C(O)c1ccc(NC(=O)c2ccccc2NC(=O)c2cccc(Br)c2)cc1	-21%	-1%	?	-1%	-11	21µM*
COc1ccc(Cl)cc1NC(=O)c1cc2nc(-c3ccc(C)cc3)cc(C(F)(F)F)n2n1	-1%	·	5%	·	·	·
CCOc1ccccc1NC(=O)CSc1nc2cc(OC)c(OC)cc2c2nc(CCn3c(C)nc4ccccc43)nn12	-2%	·	2%	·	·	·
Cc1cc(/C=C(\C#N)C(=O)NCc2cccs2)c(C)n1-c1ccccc1F	-10%	?	-18%	-18%	4	27µM*
O=C(Nc1ccc(Br)cc1F)c1ccc2nc(CCc3ccccc3)oc2c1	-2%	·	13%	·	·	·
COc1ccc(C(=O)CC2(O)C(=O)N(CCc3ccccc3)c3ccc(Br)cc32)cc1OC (stereo unspecified)	-9%	·	-11%	·	·	·
CN(C)C(=O)c1ccc(NC(=O)Cn2nc(-c3ccccc3)c3ccccc3c2=O)cc1	-4%	·	10%	·	·	·
O=C(O)c1ccc(N2C(=O)CC(N3C(=O)/C(=C/c4ccc(Cl)cc4)SC3=S)C2=O)cc1 (stereo unspecified)	?	1%	?	-12%	-64*	27µM*
Fc1ccc(OCCOCCN2CCCC2)cc1	·	-1%	15%	2%	4	-11%
Cc1ccccc1C(=O)OC1OC(=O)C(Cl)=C1Nc1ccc(C(=O)O)cc1 (stereo unspecified)	-19%	1%	?	-4%	-29	3.8µM*
Cc1nc(NC(=O)c2ccccc2)sc1-c1cc(C(=O)N2CCOCC2)nn1CCO	·	·	·	·	2	-7%
CC(C)C(=O)NC(=S)Nc1ccc(S(=O)(=O)N2CCCC2)cc1	-7%	-1%	-6%	6%	8	-12%
